PubChem BioAssay (NCATS)
Where “and” joins values, the source holds several entries; their conditions need not be identical. Identical values can stand only once. Inconclusive results are not listed. Calls of active or inactive are those of the source. The call rests on the fitted dose curve; in most records, active means well fitted inhibition curve with a large enough effect; inconclusive means small, poorly fitted or top-dose-only effect; inactive means no such curve, though single readings can be large or run the other way.

Assay: Primary qHTS for inhibitors of nuclear receptor binding SET domain protein 2 (NSD2) in an RCH-ACV wild type WT cells (2C) (AID 1645877); further: nearly all actives have a fitted effect of over 70% in size
Conditions: RCH-ACV (leukaemia line) NSD2 WT (2C) viability, CellTiter-Glo, 72 h; series mostly up to 44.9 µM
From the text: Assay Provider: Jonathan D. Licht, MD
University of Florida College of Medicine, Gainesville, FL
Mutations in epigenetic regulators are common in relapsed pediatric acute lymphoblastic leukemia (ALL). Here, we uncovered the mechanism underlying the relapse of ALL driven by an activating mutation of the NSD2 histone methyltransferase (p.E1099K). […] Correction of this mutation restored glucocorticoid sensitivity. The transcriptional response to glucocorticoids was blocked in NSD2 mutant cells due to depressed glucocorticoid receptor (GR) levels and the failure of glucocorticoids to autoactivate GR expression. […] Pre-treatment of NSD2 p.E1099K cell lines and PDX samples with PRC2 inhibitors reversed glucocorticoid resistance in vitro and in vivo.
High-throughput drug screening of isogenic RCH-ACV cell lines was performed at the National Center for Advancing Translational Science (NCATS), National Institutes of Health as previously described (1). Briefly, isogenic RCH-ACV NSD2 p.E1099K mutant (9B) and WT cells (2C) were plated at 500 cells/well in a 1536-well plate with a 72-hour incubation with compounds prior to addition of CellTiter-Glo to assess cell viability. NCATS libraries screened include: NPC, MIPE 5.0, Kinase and NPACT. To determine compound activity in the qHTS assay, the concentration-response data for each sample was plotted and modeled by a four-parameter logistic fit yielding IC50 and efficacy (maximal response) values. The area under the curve (AUC) of the dose-response curve ensures both efficacy (magnitude of cell killing) and potency (concentration that elicits cell killing) are accounted for in the analysis of activity.
1. Tobie D Lee, Olivia W Lee, Kyle R Brimacombe, Lu Chen, Rajarshi Guha, Sabrina Lusvarghi, Bethilehem G Tebase, Carleen Klumpp-Thomas, Robert W Robey, Suresh V Ambudkar, Min Shen, Michael M Gottesman, Matthew D Hall. A High-Throughput Screen of a Library of Therapeutics Identifies Cytotoxic Substrates of P-glycoprotein. Mol Pharmacol. 2019, Nov;96(5):629-640.

Row | Compound | Potency
1 | O=C(O)c1ccc(-c2c[nH]c3ncc(-c4ccccc4)cc23)cc1C1CCCC1 | 18.6 µM (active)
2 | N[C@H](CSC(c1ccccc1)(c1ccccc1)c1ccccc1)C(=O)O | inactive
3 | Cc1ccc(C(=O)Nc2cccc(C(F)(F)F)c2)cc1Nc1nc(-c2cccnc2)nc2c1cnn2C | inactive
4 | O=c1cc(-c2cccc3c2Sc2ccccc2S3)oc(N2CCOCC2)c1 | 11.6 µM (active) and 11.8 µM (active)
5 | CC(C)n1nc(-c2ccc3oc(N)nc3c2)c2c(N)ncnc21 | 36.5 nM (active) and 33.2 nM (active)
6 | CCN(CC)CCNC(=O)c1ccc(N)cc1 | inactive
7 | N[C@@]1(C(=O)O)CS(=O)(=O)[C@H]2[C@H](C(=O)O)[C@H]21 | inactive
8 | CC[C@]1(O)C[C@@H]2CN(CCc3c([nH]c4ccccc34)[C@@](C(=O)OC)(c3cc4c(cc3OC)N(C)[C@H]3[C@@](O)(C(=O)OC)[C@H](OC(C)=O)[C@]5(CC)C=CCN6CC[C@]43[C@@H]65)C2)C1 | 26.6 nM (active) and 53.1 nM (active) and 36.5 nM (active)
9 | Clc1cc(Cl)cc(CNc2ncncc2-c2ccc3c(c2)OCO3)c1 | 11.8 µM (active)
10 | O=C1c2ccccc2-[n+]2ccc3c([nH]c4ccccc43)c21 | 1.32 µM (active)
11 | Cc1nc(N)sc1-c1ccnc(Nc2ccc(N3CCOCC3)cc2)n1 | 459 nM (active) and 468 nM (active)
12 | COc1ccc(-n2c(C)c([N+](=O)[O-])c3ccc(O)cc32)cc1 | inactive
13 | NS(=O)(=O)c1ccc(NC2=CC(=O)c3ccccc3C2=O)cc1 | inactive
14 | CC[C@@]1(O)C[C@H](O[C@H]2C[C@H](N(C)C)[C@H](O[C@H]3C[C@H](O)[C@H](O[C@H]4CCC(=O)[C@H](C)O4)[C@H](C)O3)[C@H](C)O2)c2c(cc3c(c2O)C(=O)c2c(O)cccc2C3=O)[C@@H]1C(=O)OC | 1.18 µM (active)
15 | NC1CCC(Nc2nc(Nc3ccc(C(=O)N4CCCCC4)cc3)c3ncn(-c4cccc(F)c4)c3n2)CC1 (stereo not given) | 2.06 µM (active)
16 | COC(=O)[C@@H]1[C@H]2C[C@H]3c4[nH]c5ccccc5c4CCN3C[C@@H]2CC[C@@H]1O | inactive
17 | NC(N)=Nc1nc(CSCC/C(N)=N/S(N)(=O)=O)cs1 | inactive
18 | COc1cc2nc(-c3ccc(N4CCN(C)CC4)cc3)nc(NCCN3CCOCC3)c2cc1OC | 2.09 µM (active)
19 | CC(C)n1cnc2c(NCCCCCCNC(=O)OC(C)(C)C)nc(NCCO)nc21 | 16.6 µM (active)
20 | C[N+](C)(C)CC(=O)O | inactive

Row | Compound | Potency
21 | COc1ccc(-c2nc(N3CCOCC3)c3sc(CN(C)c4ncc(C(=O)NO)cn4)cc3n2)cn1 | 8.2 nM (active) and 33.2 nM (active)
22 | COc1ccc2c(Oc3ccc(NC(=O)c4c(C)n(CC(C)(C)O)n(-c5ccccc5)c4=O)cc3F)ccnc2c1 | 14.5 µM (active)
23 | Nc1ncnc2c1nc(Cl)n2[C@@H]1O[C@H](CO)[C@@H](O)[C@@H]1O | 20.9 µM (active)
24 | C[N+](C)(C)CCCCCC[N+](C)(C)C | inactive
25 | CC(C)[C@H](CO)Nc1nc(Nc2ccc(C(=O)O)c(Cl)c2)c2ncn(C(C)C)c2n1 | inactive
26 | COc1ccc(-c2cc(=O)c3c(O)cc(O)cc3o2)cc1O | 14.8 µM (active)
27 | CC(C)C(=O)Oc1ccc(CO)cc1[C@H](CCN(C(C)C)C(C)C)c1ccccc1 | inactive
28 | CC(C)=CC[C@@H](O)C1=CC(=O)c2c(O)ccc(O)c2C1=O | 20.9 µM (active)
29 | NC(=O)[C@@H](CCC(F)(F)F)N(Cc1ccc(-c2ncon2)cc1F)S(=O)(=O)c1ccc(Cl)cc1 | 23.5 µM (active)
30 | O=C(Nc1c(Cl)cncc1Cl)c1ccc(OC(F)F)c(OCC2CC2)c1 | inactive
31 | CNC1CCC(N(Cc2cccc(-c3ccncc3)c2)C(=O)c2sc3c(F)ccc(F)c3c2Cl)CC1 (stereo not given) | 7.42 µM (active) and 8.17 µM (active)
32 | CN(C)Cc1ccc(-c2nc3cccc4c3n2CCNC4=O)cc1 | 7.42 µM (active)
33 | COCCOC(=O)C1=C(C)NC2=C(C(=O)CC(c3ccccc3OC)C2)C1c1cccc(O)c1 (stereo not given) | 3.72 µM (active) and 3.25 µM (active)
34 | CC(C)(C)c1cc(C(=O)O)c(NC(=O)Nc2ccc3[nH]ncc3c2)s1 | inactive
35 | COc1cc(N2CCC(N3CCN(C)CC3)CC2)ccc1Nc1ncc(Cl)c(Nc2ccccc2S(=O)(=O)C(C)C)n1 | 649 nM (active) and 1.48 µM (active)
36 | CCN1CCC[C@H]1CNC(=O)c1cc(S(N)(=O)=O)ccc1OC | inactive
37 | O=C1C(Cl)=C(NCCN2CCOCC2)C(=O)c2ncccc21 | 3.32 µM (active)
38 | O=c1cc(N2CCOCC2)oc2c(-c3cccc4c3sc3ccccc34)cccc12 | 2.63 µM (active)
39 | O=c1cc(-c2ccccc2)oc2cc(O)cc(O)c12 | 16.6 µM (active)
40 | CN(C)C1CCN(C(=O)c2ccc(NC(=O)Nc3nc(N4CCOCC4)nc(N4CCOCC4)n3)cc2)CC1 | 28.2 nM (active) and 37.2 nM (active)
